# Results: paper PMC5540273 (PLoS ONE, 2017)
# System: CAMK1B
# Details: concentration: 1 μM, replicates: in singlicate; n = 1
# 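Note: KINOMEscan kinase panel screen.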
row,Compound,%Inh
1,CN1C(=O)C(Nc2ccc(Cl)c(C(=O)O)c2)=C(c2ccc(Cl)cc2)C1=O [SB-404290],0%
2,Cc1cccc(-c2nc(-c3ccc(S(C)(=O)=O)cc3)sc2-c2ccnc(NCCc3ccccc3)c2)c1,0%
3,COc1cccc(-c2cc(-c3c[nH]nc3-c3ccccn3)ccn2)c1 [GW680338],22%
4,Cl.NC(=O)c1cccc(Nc2nccc(Nc3ccc(Oc4cccc(Cl)c4)c(Cl)c3)n2)c1 [GW659008],0%
5,Cn1ccc2ncnc(Oc3ccc(NC(=O)Nc4ccccc4)cc3)c21,4%
6,Cc1ccc(C(=O)Nc2ccc(Nc3ccnc4cc(-c5ccccn5)ccc34)cc2O)cc1.Cl [GW440146],13%
7,Cc1c(O)cccc1Nc1ccnc2ccc(C(F)(F)F)cc12.Cl [GW466413],2%
8,CC(C)(C)c1ccc(C(=O)Nc2cn3cc(-c4cccnc4)ccc3n2)cc1,24%
9,CC1=C(C(=O)Nc2cc3cn[nH]c3cc2F)C(c2ccc(C(F)(F)F)cc2)CC(=O)N1 (centres unmarked) [GSK429286],8%
10,Cl.c1ccc(-c2n[nH]cc2-c2ccnc(-c3ccc(CN4CCOCC4)cc3)c2)nc1 [GW776245],0%
11,Cc1cccc(-c2cc(Nc3ccncc3)c3ccccc3n2)n1 [GSK223675],25%
12,Cc1cccc(-c2nc(Nc3ccncc3)c3ccccc3n2)n1 [GW855857],0%
13,COc1ccc2nc(-c3cccc(C)n3)nc(Nc3ccncc3)c2c1 [GSK204919],0%
14,COc1ccc(C2=C(Nc3cccc(C(=O)O)c3)C(=O)NC2=O)cc1 [SB-390765],44%
15,COc1ccc(Nc2nccc(-c3cccc(NC(=O)c4cc5cc(F)ccc5[nH]4)c3)n2)cc1 [GSK1229782],0%
16,CCCc1ccc(S(=O)(=O)NC2CCN(c3ccnc(Nc4ccc(F)cc4)n3)C2)cc1 (centres unmarked) [GSK1379715],6%
17,CC(=O)Nc1nc2cnc(Nc3cc(NC(=O)c4cccc(CCC#N)c4)ccc3C)nc2s1,0%

row,Compound,%Inh
1,Cc1ccc(NC(=O)Nc2cc(C(C)(C)C)nn2-c2ccccc2)cc1 [GSK1014915],33%
2,Cc1cccc(-c2nc(Nc3ccc4[nH]ncc4c3)c3ccccc3n2)n1 [GW857175],0%
3,Cc1cccc(-c2nc(C)cc(Nc3ccncc3)n2)n1 [GSK257997],12%
4,CS(=O)(=O)c1ccc(-c2nc3n(c2-c2ccncc2)CCC3)cc1 [SKF-105942],7%
5,O=C(Nc1ccc2c(c1)OCO2)NC1CCN(c2ccnc(Nc3ccc(F)cc3)n2)C1 (centres unmarked) [GSK1379724],16%
6,O=c1cc(N2CCOCC2)nc2n(Cc3cccc(Cl)c3Cl)ccn12 [GSK2286295],8%
7,COC(=O)c1c(-c2ccccc2)c2cc(OC)ccc2c(=O)n1Cc1ccccc1,0%
8,O=C(Nc1ccccc1)Nc1cccc(Oc2ccc3nccn3n2)c1,0%
9,Fc1cc(Cl)ccc1Nc1ccnc2cc(I)ccc12 [GW551191],5%
10,Cc1ccc(NC(=O)Nc2cccc(Cl)c2)cc1-c1ccc(C(=O)Nc2ccncc2)cc1 [GSK1398468],28%
11,O=C(O)COc1ncnc2cc(-c3ccc4[nH]ncc4c3)sc12,7%
12,Cn1ccc2ncnc(Oc3cccc(C(=O)Nc4ccccc4)c3)c21,12%
13,Cc1ccccc1-n1cnc2c(N)ncnc21 [SKF-97510],0%
14,COc1cc2ncnc(Nc3ccc4nc(-c5ccccc5)[nH]c4c3)c2cc1OC.Cl [GW282450],0%
15,Cl.O=C(Nc1cccc(-c2nn3ncccc3c2-c2ccnc(Nc3cccnc3)n2)c1)c1c(F)cccc1F [GSK312879],27%
16,NC(=O)c1nnc2ccccc2c1N,0%
17,CN(C)CCN(C)C(=O)c1cc(-c2ccncc2)c(-c2ccc(Cl)c(O)c2)o1.Cl.Cl [SB-710397],6%

# System: CAMK1D
# Details: concentration: 1 μM, replicates: in singlicate; n = 1
row,Compound,%Inh
1,CN1C(=O)C(Nc2ccc(Cl)c(C(=O)O)c2)=C(c2ccc(Cl)cc2)C1=O [SB-404290],17%
2,Cc1cccc(-c2nc(-c3ccc(S(C)(=O)=O)cc3)sc2-c2ccnc(NCCc3ccccc3)c2)c1,0%
3,COc1cccc(-c2cc(-c3c[nH]nc3-c3ccccn3)ccn2)c1 [GW680338],14%
4,Cl.NC(=O)c1cccc(Nc2nccc(Nc3ccc(Oc4cccc(Cl)c4)c(Cl)c3)n2)c1 [GW659008],17%
5,Cn1ccc2ncnc(Oc3ccc(NC(=O)Nc4ccccc4)cc3)c21,5%
6,Cc1ccc(C(=O)Nc2ccc(Nc3ccnc4cc(-c5ccccn5)ccc34)cc2O)cc1.Cl [GW440146],20%
7,Cc1c(O)cccc1Nc1ccnc2ccc(C(F)(F)F)cc12.Cl [GW466413],7%
8,CC(C)(C)c1ccc(C(=O)Nc2cn3cc(-c4cccnc4)ccc3n2)cc1,38%
9,CC1=C(C(=O)Nc2cc3cn[nH]c3cc2F)C(c2ccc(C(F)(F)F)cc2)CC(=O)N1 (centres unmarked) [GSK429286],7%
10,Cl.c1ccc(-c2n[nH]cc2-c2ccnc(-c3ccc(CN4CCOCC4)cc3)c2)nc1 [GW776245],27%
11,Cc1cccc(-c2cc(Nc3ccncc3)c3ccccc3n2)n1 [GSK223675],26%
12,Cc1cccc(-c2nc(Nc3ccncc3)c3ccccc3n2)n1 [GW855857],3%
13,COc1ccc2nc(-c3cccc(C)n3)nc(Nc3ccncc3)c2c1 [GSK204919],2%
14,COc1ccc(C2=C(Nc3cccc(C(=O)O)c3)C(=O)NC2=O)cc1 [SB-390765],18%
15,COc1ccc(Nc2nccc(-c3cccc(NC(=O)c4cc5cc(F)ccc5[nH]4)c3)n2)cc1 [GSK1229782],20%
16,CCCc1ccc(S(=O)(=O)NC2CCN(c3ccnc(Nc4ccc(F)cc4)n3)C2)cc1 (centres unmarked) [GSK1379715],0%
17,CC(=O)Nc1nc2cnc(Nc3cc(NC(=O)c4cccc(CCC#N)c4)ccc3C)nc2s1,30%

row,Compound,%Inh
1,Cc1ccc(NC(=O)Nc2cc(C(C)(C)C)nn2-c2ccccc2)cc1 [GSK1014915],3%
2,Cc1cccc(-c2nc(Nc3ccc4[nH]ncc4c3)c3ccccc3n2)n1 [GW857175],0%
3,Cc1cccc(-c2nc(C)cc(Nc3ccncc3)n2)n1 [GSK257997],14%
4,CS(=O)(=O)c1ccc(-c2nc3n(c2-c2ccncc2)CCC3)cc1 [SKF-105942],0%
5,O=C(Nc1ccc2c(c1)OCO2)NC1CCN(c2ccnc(Nc3ccc(F)cc3)n2)C1 (centres unmarked) [GSK1379724],30%
6,O=c1cc(N2CCOCC2)nc2n(Cc3cccc(Cl)c3Cl)ccn12 [GSK2286295],18%
7,COC(=O)c1c(-c2ccccc2)c2cc(OC)ccc2c(=O)n1Cc1ccccc1,20%
8,O=C(Nc1ccccc1)Nc1cccc(Oc2ccc3nccn3n2)c1,3%
9,Fc1cc(Cl)ccc1Nc1ccnc2cc(I)ccc12 [GW551191],0%
10,Cc1ccc(NC(=O)Nc2cccc(Cl)c2)cc1-c1ccc(C(=O)Nc2ccncc2)cc1 [GSK1398468],13%
11,O=C(O)COc1ncnc2cc(-c3ccc4[nH]ncc4c3)sc12,0%
12,Cn1ccc2ncnc(Oc3cccc(C(=O)Nc4ccccc4)c3)c21,0%
13,Cc1ccccc1-n1cnc2c(N)ncnc21 [SKF-97510],5%
14,COc1cc2ncnc(Nc3ccc4nc(-c5ccccc5)[nH]c4c3)c2cc1OC.Cl [GW282450],20%
15,Cl.O=C(Nc1cccc(-c2nn3ncccc3c2-c2ccnc(Nc3cccnc3)n2)c1)c1c(F)cccc1F [GSK312879],3%
16,NC(=O)c1nnc2ccccc2c1N,13%
17,CN(C)CCN(C)C(=O)c1cc(-c2ccncc2)c(-c2ccc(Cl)c(O)c2)o1.Cl.Cl [SB-710397],13%
